{"source": "PubChem BioAssay AID624298", "about": "(National Center for Advancing Translational Sciences (NCATS), 2012)", "note": "Results filed as inconclusive are left out. Calls of active or inactive are those of the source. Calls come from the whole dose curve; as a rule, active = well fitted activation curve with a large enough effect; inconclusive = small, poorly fitted or top-dose-only effect; inactive = no such curve, though single readings can be large or run the other way. Potency is the fitted concentration of half-maximal effect."}
{"assay": "Activators of T cell receptors: Hit Validation; for activation: 0% is about no effect", "conditions": "primary human leukocytes, cytokine release by HTRF, 48 h", "text": "(§1) Normally activation of naive T cells requires two signals. 1. A signal through the T cell receptor (TCR) which provides antigen specificity to the response. 2. Signals through co-stimulatory molecules, which are necessary for proliferation, survival and cytokine production. In the absence of co-stimulatory signals T cells are not effectively activated, and may even be rendered anergic or unresponsive to subsequent signaling. This lack of costimulation has been shown in multiple model systems to be a major factor in the limited strength and effectiveness of anti-tumor T cell responses. The goal of this project is to identify small molecule compounds that will stimulate T cell activation in the presence of TCR signaling but in the absence of co-stimulatory signals, thereby allowing activation of naive T cells in the absence of co-stimulation. Identification of such compounds would have clear experimental and clinical applications in instances where desirable antigen-specific immune responses are not generated due to a lack of co-stimulation, for example in the generation of anti-tumor responses.\n(§2) In collaboration between the National Cancer Institute and NIH Chemical Genomics Center, a high-throughput amenable screen was developed to discover small molecules that co-stimulate and activate human T cell receptors. The screen will be carried out using a novel homogeneous time resolved fluorescence energy transfer (HTRF) assay to measure production of the cytokine IL-2 by activated T cells and will be tested against the NIH Molecular Libraries Small Molecule Repository (MLSMR). This is the same assay tested against the hits identified in the primary screen.\n(§3) NIH Chemical Genomics Center [NCGC]\n(§4) NIH Molecular Libraries Probe Centers Network [MLPCN]\n(§5) Assay Submitter (PI): Richard Hodes, National Cancer Institute, NIH\n(§6) Primary human leukocytes are incubated with a-CD3 beads and compounds for 48 hr. The amount of secreted IL-2 is then assayed with a HTRF IL-2 kit. The presence of IL-2 cytokine captures the detection reagents and brings the a-IL-2-K and a-IL-2-d2 into close proximity. Upon excitation with 320nm light, the europium cryptate is capable of transferring energy to acceptor molecules within close proximity, resulting in acceptor molecule emission at 665nm."}
{"molecule": "CN(C)c1ccc(/C=C/c2cc[n+](C)c3ccccc23)cc1", "Potency": "7.91 µM (active)"}
{"molecule": "C=C(C)[C@@]12OC3(c4ccccc4)O[C@@H]1C1[C@@H]4O[C@]4(CO)[C@@H](O)[C@]4(O)C(=O)C(C)=C[C@H]4[C@@]1(O3)[C@H](C)[C@H]2OC(=O)/C=C/C=C/c1ccccc1", "note": "(stereo not given in full)", "Potency": "0.002 µM (active)"}
{"assay": "Activators of T cell receptors: Hit Validation; for activation: 0% is about no effect", "conditions": "primary human leukocytes, cytokine release by HTRF, 48 h; TCR-stimulated with anti-CD3 beads", "text": "as §1, §2, §3, §4, §5, §6"}
{"molecule": "CN(C)c1ccc(/C=C/c2cc[n+](C)c3ccccc23)cc1", "Potency": "6.28 µM (active)"}
{"assay": "Activators of T cell receptors: Hit Validation; for activation: 0% is about no effect", "conditions": "primary human leukocytes, cytokine release by HTRF, 48 h; at 46.1 µM (top of the series)", "text": "as §1, §2, §3, §4, §5, §6"}
{"molecule": "C#C[C@]1(O)CC[C@H]2[C@@H]3CCC4=CC(=O)CC[C@]4(C)[C@H]3CC[C@@]21C", "activation": "-6.05% (inactive)"}
{"molecule": "CCC(C)n1c(O)c(C=NC(C)c2ccccc2)c(=O)[nH]c1=S", "note": "(stereo not given)", "activation": "6.34% (inactive)"}
{"molecule": "COc1ccc(N/N=C/c2c(O)n(-c3ccc(C)c(C)c3)c(=O)[nH]c2=O)cc1", "activation": "11.6% (inactive)"}
{"molecule": "COc1ccc(/C=C/C(=O)c2c(O)n(CCC3=CCCCC3)c(=O)[nH]c2=O)cc1", "activation": "2.49% (inactive)"}
{"assay": "Activators of T cell receptors: Hit Validation; for activation: 0% is about no effect", "conditions": "primary human leukocytes, cytokine release by HTRF, 48 h; at 46.1 µM (top of the series); TCR-stimulated with anti-CD3 beads", "text": "as §1, §2, §3, §4, §5, §6"}
{"molecule": "Nc1cc(Cl)cc(Cl)c1", "activation": "-3.76% (inactive)"}
{"molecule": "CC(C)[C@]12CC(=O)[C@H](C)[C@H]1C2", "activation": "-2.87% (inactive)"}
{"molecule": "Cc1ccc(OC(F)F)c(N2C(=O)C3C4CCC(O4)C3C2=O)c1", "note": "(stereo not given)", "activation": "-0.91% (inactive)"}
